In publication PMC7862700, “An all-to-all approach to the identification of sequence-specific readers for epigenetic DNA modifications on cytosine”:

Legend:
Assay in all cases: DAPPL (digital affinity profiling via proximity ligation, sequencing); 10 mM Tris-HCl pH 7.5, 50 mM NaCl, 1 mM DTT, 4% glycerol, room temperature, 30 min; GST-TFs on glutathione beads, 16-mer random dsDNA library, 0.1% formaldehyde crosslink after washing; high values mean tight binding
FLI1 = molecular target: T1, FLI1 (Homo sapiens, UniProt Q01543 1-452); conditions: protein: recombinant; tags: N-terminal GST; dsDNA, one strand shown
T1 sequence: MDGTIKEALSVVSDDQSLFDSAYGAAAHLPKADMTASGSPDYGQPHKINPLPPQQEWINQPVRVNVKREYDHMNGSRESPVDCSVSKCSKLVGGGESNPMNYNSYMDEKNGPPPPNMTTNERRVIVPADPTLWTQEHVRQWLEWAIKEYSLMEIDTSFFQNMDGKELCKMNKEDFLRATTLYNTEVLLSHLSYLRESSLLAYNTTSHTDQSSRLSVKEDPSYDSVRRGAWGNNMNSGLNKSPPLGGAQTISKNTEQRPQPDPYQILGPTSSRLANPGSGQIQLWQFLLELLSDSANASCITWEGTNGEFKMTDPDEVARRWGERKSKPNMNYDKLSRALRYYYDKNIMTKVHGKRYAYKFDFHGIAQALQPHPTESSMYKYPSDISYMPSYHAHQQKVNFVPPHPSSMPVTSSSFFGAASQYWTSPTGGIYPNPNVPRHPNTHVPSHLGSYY
How it was run: (§1)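 Pools of DNA-barcoded human transcription factors, expressed in yeast as GST fusions on glutathione beads and combined with a tag-only sample, were incubated with 200 nmole of a 16-mer random double-stranded DNA library. Incubation took 30 min at room temperature in Tris/NaCl/DTT/glycerol buffer and was followed by washing, 0.1% formaldehyde crosslinking, proximity ligation (BsaI/T4 ligase, 1 h, 37 °C), PCR amplification and sequencing on an Illumina NextSeq500. Binding signal is the ratio of a hexamer's read frequency for a factor to its frequency for the tag-only sample.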

ELK1 = molecular target: T2, ELK1 (Homo sapiens, UniProt P19419 1-428); conditions: protein: recombinant; tags: N-terminal GST; dsDNA, one strand shown
T2 sequence: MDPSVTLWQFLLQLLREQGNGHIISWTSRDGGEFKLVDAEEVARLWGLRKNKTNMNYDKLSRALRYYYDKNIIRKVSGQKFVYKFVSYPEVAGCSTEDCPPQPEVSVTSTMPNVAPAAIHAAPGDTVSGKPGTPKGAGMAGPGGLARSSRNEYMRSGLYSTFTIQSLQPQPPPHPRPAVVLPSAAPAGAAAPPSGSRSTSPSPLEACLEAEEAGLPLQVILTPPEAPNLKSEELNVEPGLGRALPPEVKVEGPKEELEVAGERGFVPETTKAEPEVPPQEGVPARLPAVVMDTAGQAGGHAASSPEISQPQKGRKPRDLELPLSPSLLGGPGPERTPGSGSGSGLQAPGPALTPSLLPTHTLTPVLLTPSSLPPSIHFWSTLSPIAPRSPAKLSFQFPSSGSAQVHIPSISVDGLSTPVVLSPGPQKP
How it was run: as §1

GABPA = molecular target: T3, GABPA (Homo sapiens, UniProt Q06546 1-454); conditions: protein: recombinant; tags: N-terminal GST; dsDNA, one strand shown
T3 sequence: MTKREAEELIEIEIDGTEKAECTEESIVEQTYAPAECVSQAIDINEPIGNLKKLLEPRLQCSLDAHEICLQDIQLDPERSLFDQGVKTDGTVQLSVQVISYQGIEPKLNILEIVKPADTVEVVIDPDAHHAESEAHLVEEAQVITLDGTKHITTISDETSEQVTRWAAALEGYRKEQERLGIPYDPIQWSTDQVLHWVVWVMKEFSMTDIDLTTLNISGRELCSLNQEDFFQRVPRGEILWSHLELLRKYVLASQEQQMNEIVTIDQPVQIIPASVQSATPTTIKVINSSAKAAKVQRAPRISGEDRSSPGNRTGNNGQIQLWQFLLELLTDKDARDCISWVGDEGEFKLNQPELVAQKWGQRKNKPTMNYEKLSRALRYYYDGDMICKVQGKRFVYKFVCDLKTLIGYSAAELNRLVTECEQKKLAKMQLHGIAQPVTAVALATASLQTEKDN
How it was run: as §1

ERG = molecular target: T4, ERG (Homo sapiens, UniProt P11308 1-479); conditions: protein: recombinant; tags: N-terminal GST; dsDNA, one strand shown
T4 sequence: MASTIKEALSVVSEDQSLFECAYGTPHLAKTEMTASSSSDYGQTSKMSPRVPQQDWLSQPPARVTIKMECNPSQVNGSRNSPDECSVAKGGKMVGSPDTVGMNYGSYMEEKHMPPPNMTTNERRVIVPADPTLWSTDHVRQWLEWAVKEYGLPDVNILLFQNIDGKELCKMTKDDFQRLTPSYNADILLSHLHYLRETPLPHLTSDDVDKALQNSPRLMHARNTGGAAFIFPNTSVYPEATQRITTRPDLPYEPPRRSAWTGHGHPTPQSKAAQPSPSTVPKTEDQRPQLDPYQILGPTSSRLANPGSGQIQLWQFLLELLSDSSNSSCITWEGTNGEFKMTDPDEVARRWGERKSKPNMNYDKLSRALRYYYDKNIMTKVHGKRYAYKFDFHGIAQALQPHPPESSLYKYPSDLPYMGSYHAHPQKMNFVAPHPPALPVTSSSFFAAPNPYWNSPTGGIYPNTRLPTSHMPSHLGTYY
How it was run: as §1

ELF1 = ELF1 (Homo sapiens, UniProt P32519 1-619); conditions: protein: recombinant; tags: N-terminal GST; dsDNA, one strand shown
How it was run: as §1

EHF = molecular target: T5, EHF (Homo sapiens, UniProt Q9NZC4 1-300); conditions: protein: recombinant; tags: N-terminal GST; dsDNA, one strand shown
T5 sequence: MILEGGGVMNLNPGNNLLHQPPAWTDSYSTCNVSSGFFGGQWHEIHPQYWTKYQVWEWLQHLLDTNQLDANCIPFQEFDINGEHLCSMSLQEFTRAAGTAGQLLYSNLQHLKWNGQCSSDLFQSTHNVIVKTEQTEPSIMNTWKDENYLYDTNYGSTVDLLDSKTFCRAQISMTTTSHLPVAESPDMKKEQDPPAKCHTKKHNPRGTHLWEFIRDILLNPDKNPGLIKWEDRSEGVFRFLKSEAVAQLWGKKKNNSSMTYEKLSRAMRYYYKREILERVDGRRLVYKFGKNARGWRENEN
How it was run: as §1

SPI1 = SPI1 (Homo sapiens, UniProt P17947 1-270); conditions: protein: recombinant; tags: N-terminal GST; dsDNA, one strand shown
How it was run: as §1

SPIB = SPIB (Homo sapiens, UniProt Q01892 1-262); conditions: protein: recombinant; tags: N-terminal GST; dsDNA, one strand shown
How it was run: as §1

ELK3 = molecular target: T6, ELK3 (Homo sapiens, UniProt P41970 1-407); conditions: protein: recombinant; tags: N-terminal GST; dsDNA, one strand shown
T6 sequence: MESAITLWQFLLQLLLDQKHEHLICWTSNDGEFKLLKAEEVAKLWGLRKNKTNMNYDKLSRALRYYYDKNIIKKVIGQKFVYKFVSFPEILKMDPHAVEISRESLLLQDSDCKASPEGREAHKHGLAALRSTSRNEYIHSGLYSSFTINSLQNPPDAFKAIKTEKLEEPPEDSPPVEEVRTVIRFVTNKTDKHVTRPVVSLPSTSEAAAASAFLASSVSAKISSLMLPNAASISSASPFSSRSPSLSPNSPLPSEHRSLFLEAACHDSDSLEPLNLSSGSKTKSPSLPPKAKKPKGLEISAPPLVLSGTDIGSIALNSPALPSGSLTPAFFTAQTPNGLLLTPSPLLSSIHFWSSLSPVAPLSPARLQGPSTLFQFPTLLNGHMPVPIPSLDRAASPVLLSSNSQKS
How it was run: as §1

FEV = molecular target: T7, FEV (Homo sapiens, UniProt Q99581 1-238); conditions: protein: recombinant; tags: N-terminal GST; dsDNA, one strand shown
T7 sequence: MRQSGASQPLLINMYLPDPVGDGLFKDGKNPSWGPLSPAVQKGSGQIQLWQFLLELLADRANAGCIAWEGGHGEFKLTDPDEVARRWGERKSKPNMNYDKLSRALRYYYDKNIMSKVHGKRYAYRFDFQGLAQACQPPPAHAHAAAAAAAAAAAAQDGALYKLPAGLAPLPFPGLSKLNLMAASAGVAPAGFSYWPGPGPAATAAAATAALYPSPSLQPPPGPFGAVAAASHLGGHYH
How it was run: as §1

ETV5 = ETV5 (Homo sapiens, UniProt P41161 1-510); conditions: protein: recombinant; tags: N-terminal GST; dsDNA, one strand shown
How it was run: as §1

HSF1 = HSF1 (Homo sapiens, UniProt Q00613 1-529); conditions: protein: recombinant; tags: N-terminal GST; chain copies: 3; dsDNA, one strand shown
How it was run: as §1

SPIC = molecular target: T8, SPIC (Homo sapiens, UniProt Q8N5J4 1-248); conditions: protein: recombinant; tags: N-terminal GST; dsDNA, one strand shown
T8 sequence: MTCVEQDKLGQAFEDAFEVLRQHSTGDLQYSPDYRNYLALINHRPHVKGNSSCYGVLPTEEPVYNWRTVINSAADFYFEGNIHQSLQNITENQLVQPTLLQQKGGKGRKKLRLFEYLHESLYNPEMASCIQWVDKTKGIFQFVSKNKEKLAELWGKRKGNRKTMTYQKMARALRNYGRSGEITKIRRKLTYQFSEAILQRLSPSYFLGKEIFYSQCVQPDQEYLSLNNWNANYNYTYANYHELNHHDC
How it was run: as §1

ELF4 = ELF4 (Homo sapiens, UniProt Q99607 1-663); conditions: protein: recombinant; tags: N-terminal GST; dsDNA, one strand shown
How it was run: as §1

ELK4 = molecular target: T9, ELK4 (Homo sapiens, UniProt P28324-2 1-405); conditions: protein: recombinant; tags: N-terminal GST; dsDNA, one strand shown
T9 sequence: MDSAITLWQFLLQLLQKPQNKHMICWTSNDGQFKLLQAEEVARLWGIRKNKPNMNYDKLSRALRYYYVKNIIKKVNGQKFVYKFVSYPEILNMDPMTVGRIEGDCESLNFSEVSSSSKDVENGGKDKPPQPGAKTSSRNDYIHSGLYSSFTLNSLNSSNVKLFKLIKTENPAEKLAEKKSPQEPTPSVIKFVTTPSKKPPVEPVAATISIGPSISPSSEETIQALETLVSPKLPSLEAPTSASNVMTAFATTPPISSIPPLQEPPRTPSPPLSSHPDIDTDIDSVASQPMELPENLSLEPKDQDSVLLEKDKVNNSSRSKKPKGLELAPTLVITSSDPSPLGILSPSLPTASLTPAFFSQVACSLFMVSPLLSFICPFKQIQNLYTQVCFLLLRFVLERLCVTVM
How it was run: as §1

ETV2 = molecular target: T10, ETV2 (Homo sapiens, UniProt O00321 1-342); conditions: protein: recombinant; tags: N-terminal GST; dsDNA, one strand shown
T10 sequence: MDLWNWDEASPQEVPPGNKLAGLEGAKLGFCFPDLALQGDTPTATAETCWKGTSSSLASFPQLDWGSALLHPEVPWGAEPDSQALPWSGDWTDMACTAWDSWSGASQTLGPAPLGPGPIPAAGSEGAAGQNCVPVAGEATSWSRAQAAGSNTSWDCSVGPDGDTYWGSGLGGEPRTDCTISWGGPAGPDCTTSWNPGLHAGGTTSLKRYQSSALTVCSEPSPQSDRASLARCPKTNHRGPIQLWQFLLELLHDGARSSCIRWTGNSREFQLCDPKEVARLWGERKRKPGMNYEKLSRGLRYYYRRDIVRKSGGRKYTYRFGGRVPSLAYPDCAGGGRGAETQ
How it was run: as §1

ELF3 = molecular target: T11, ELF3 (Homo sapiens, UniProt P78545 1-371); conditions: protein: recombinant; tags: N-terminal GST; dsDNA, one strand shown
T11 sequence: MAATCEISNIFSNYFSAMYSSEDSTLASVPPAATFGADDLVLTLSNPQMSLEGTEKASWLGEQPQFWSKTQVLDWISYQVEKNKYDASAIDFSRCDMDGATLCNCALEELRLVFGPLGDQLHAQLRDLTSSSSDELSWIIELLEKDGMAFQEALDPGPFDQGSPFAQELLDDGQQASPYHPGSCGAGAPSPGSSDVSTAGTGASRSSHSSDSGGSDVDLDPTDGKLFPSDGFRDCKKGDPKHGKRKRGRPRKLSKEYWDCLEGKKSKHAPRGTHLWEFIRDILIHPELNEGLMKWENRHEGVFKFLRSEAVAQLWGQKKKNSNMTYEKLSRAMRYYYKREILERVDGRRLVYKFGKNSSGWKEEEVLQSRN
How it was run: as §1

CRX = CRX (Homo sapiens, UniProt O43186 1-299); conditions: protein: recombinant; tags: N-terminal GST; dsDNA, one strand shown
How it was run: as §1

ETV1 = ETV1 (Homo sapiens, UniProt P50549 1-477); conditions: protein: recombinant; tags: N-terminal GST; dsDNA, one strand shown
How it was run: as §1

Chain of ETV5 (P41161 whole entry): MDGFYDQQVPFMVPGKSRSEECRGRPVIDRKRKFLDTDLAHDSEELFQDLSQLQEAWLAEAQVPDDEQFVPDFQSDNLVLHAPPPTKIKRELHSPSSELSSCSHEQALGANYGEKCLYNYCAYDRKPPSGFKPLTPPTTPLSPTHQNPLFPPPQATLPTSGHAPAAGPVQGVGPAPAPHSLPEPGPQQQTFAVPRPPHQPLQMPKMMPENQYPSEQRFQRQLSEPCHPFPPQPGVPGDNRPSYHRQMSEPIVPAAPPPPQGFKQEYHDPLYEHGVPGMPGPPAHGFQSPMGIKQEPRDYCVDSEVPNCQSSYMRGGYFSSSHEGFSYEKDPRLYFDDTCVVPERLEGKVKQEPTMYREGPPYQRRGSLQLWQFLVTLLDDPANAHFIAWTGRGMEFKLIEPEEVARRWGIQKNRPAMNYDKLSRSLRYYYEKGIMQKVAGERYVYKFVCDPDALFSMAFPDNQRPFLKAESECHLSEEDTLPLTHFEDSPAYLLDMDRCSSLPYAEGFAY
Chain of ETV1 (P50549 whole entry): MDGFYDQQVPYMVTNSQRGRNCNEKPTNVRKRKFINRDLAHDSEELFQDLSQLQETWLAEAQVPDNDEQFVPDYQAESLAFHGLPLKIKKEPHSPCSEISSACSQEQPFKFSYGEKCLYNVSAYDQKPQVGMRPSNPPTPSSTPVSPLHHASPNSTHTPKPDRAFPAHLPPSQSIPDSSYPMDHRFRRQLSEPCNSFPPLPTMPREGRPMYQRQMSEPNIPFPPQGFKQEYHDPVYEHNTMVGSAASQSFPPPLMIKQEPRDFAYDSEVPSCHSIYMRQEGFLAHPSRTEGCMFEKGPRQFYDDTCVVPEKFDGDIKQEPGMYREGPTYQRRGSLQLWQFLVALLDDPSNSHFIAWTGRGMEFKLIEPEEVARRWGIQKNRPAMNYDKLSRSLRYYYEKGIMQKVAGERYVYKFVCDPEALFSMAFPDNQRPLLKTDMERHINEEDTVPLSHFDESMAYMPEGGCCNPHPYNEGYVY
Chain of HSF1 (Q00613 whole entry): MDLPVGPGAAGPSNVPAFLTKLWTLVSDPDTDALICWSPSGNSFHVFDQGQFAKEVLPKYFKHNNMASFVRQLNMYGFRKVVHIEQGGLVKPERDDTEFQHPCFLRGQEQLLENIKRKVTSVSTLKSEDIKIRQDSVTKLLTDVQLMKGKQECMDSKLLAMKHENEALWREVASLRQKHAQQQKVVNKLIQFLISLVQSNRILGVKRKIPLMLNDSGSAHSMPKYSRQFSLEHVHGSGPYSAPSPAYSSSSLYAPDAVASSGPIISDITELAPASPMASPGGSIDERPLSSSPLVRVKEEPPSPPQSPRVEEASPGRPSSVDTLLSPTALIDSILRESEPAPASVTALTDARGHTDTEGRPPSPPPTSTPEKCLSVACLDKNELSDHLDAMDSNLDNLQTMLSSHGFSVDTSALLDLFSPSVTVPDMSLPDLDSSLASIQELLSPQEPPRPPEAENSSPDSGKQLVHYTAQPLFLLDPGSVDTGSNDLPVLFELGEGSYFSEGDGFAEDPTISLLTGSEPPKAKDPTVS
Chain of ELF1 (P32519 whole entry): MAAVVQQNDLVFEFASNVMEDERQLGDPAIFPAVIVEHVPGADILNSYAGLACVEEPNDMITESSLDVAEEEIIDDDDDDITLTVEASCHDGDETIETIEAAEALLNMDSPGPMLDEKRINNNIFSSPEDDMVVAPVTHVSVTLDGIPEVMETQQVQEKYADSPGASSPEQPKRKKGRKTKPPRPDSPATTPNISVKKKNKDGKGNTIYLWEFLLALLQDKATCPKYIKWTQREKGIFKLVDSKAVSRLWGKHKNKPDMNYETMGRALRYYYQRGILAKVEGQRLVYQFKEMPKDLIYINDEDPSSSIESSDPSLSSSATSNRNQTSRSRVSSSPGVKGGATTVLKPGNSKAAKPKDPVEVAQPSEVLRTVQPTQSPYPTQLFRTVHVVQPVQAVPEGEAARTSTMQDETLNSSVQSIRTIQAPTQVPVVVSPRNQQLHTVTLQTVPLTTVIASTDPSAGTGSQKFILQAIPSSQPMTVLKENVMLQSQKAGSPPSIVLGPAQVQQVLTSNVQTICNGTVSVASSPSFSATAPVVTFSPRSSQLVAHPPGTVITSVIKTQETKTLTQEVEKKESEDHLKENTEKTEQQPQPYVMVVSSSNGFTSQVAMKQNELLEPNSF
Chain of CRX (O43186 whole entry): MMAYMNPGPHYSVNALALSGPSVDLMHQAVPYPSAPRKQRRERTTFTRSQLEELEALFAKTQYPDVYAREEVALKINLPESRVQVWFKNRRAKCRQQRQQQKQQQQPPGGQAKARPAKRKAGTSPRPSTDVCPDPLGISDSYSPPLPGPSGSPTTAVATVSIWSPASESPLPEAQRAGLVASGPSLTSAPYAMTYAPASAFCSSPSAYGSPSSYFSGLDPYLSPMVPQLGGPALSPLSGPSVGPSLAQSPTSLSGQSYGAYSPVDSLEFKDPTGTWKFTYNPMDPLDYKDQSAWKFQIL
Chain of SPIB (Q01892 whole entry): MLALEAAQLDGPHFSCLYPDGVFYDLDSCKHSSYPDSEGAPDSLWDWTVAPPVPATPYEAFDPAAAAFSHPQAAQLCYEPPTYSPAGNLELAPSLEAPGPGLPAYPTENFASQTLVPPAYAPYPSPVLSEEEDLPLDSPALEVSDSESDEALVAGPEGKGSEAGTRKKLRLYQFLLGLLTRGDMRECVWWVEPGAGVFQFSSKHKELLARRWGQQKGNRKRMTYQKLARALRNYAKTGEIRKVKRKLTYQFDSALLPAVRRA
Chain of ELF4 (Q99607 whole entry): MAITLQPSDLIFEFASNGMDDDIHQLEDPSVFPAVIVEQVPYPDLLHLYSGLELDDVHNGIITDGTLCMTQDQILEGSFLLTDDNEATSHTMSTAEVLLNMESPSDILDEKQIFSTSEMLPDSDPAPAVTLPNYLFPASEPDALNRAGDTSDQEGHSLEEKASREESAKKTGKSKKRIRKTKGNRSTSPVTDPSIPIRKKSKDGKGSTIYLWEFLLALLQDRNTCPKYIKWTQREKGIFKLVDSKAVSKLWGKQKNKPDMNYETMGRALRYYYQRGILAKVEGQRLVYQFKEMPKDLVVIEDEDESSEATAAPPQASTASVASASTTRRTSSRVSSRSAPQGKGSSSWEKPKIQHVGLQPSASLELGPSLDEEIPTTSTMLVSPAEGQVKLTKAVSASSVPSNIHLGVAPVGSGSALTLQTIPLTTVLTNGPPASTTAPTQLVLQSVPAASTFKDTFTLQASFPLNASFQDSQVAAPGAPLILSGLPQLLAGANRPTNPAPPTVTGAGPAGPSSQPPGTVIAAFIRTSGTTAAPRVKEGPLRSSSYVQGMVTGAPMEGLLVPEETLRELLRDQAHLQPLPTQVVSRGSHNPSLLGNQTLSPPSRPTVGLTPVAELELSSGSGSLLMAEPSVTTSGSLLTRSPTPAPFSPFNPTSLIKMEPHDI

Sequence: CTTCCG
- binding signal (FLI1): 7.32 fold enrichment (6-mer frequency, TF over GST control)
- binding signal (ELK1): 8.14 fold enrichment (6-mer frequency, TF over GST control)
- binding signal (GABPA): 6.76 fold enrichment (6-mer frequency, TF over GST control)
- binding signal (ERG): 8.96 fold enrichment (6-mer frequency, TF over GST control)
- binding signal (ELF1): 7.37 fold enrichment (6-mer frequency, TF over GST control)
- binding signal (EHF): 7.93 fold enrichment (6-mer frequency, TF over GST control)
- binding signal (SPI1): 9.8 fold enrichment (6-mer frequency, TF over GST control)
- binding signal (SPIB): 7.71 fold enrichment (6-mer frequency, TF over GST control)
- binding signal (ELK3): 9.13 fold enrichment (6-mer frequency, TF over GST control)
- binding signal (FEV): 10.5 fold enrichment (6-mer frequency, TF over GST control)
- binding signal (ETV5): 8.45 fold enrichment (6-mer frequency, TF over GST control)
- binding signal (HSF1): 1.57 fold enrichment (6-mer frequency, TF over GST control)
- binding signal (SPIC): 7.54 fold enrichment (6-mer frequency, TF over GST control)
- binding signal (ELF4): 7.4 fold enrichment (6-mer frequency, TF over GST control)
- binding signal (ELK4): 6.22 fold enrichment (6-mer frequency, TF over GST control)
- binding signal (ETV2): 7.7 fold enrichment (6-mer frequency, TF over GST control)
- binding signal (ELF3): 6.78 fold enrichment (6-mer frequency, TF over GST control)
- binding signal (CRX): 1.27 fold enrichment (6-mer frequency, TF over GST control)
- binding signal (ETV1): 7.97 fold enrichment (6-mer frequency, TF over GST control)
